This is a sample that favours compounds with a hit; in the whole collection about 1.1% have one here.
Y pestis TopoI: Yersinia pestis topoisomerase I inhibitors, primary screen, biochemical, cleavage product accumulation, plate reader, single point. Y. pestis Topo-I cleavage product accumulation. DNA topoisomerase I (Yersinia pestis CO92). AID 504884, 2011. 360,000 tested, 0.064% active. activity, % at 10 µM; in the data active = activity above about 50%, passing the limit was not always enough; inconclusive = no clear call, values can overlap the other calls
FadD28 FP inh: inhibitors of FadD28 bisubstrate probe binding, primary screen, biochemical, fluorescence polarization, single point. 360,000 tested, 0.22% active. inhibition, % at 12.5 µM; in the data active = inhibition above about 8.5%, passing the limit was not always enough; inconclusive = no clear call, values can overlap the other calls
Mtb BioA inh: M. tuberculosis BioA enzyme inhibitors, primary screen, biochemical, plate reader, single point, HTS | purified M. tuberculosis BioA enzyme | inhibition, % at 9.99 µM | 360,000 tested, 0.096% active; in the data active = inhibition above about 40%; inconclusive = no clear call, values can overlap the other calls
PfHsp40 yeast: rescue of yeast from PfHsp40 toxicity, primary screen, S. cerevisiae, ATP luminescence; S. cerevisiae expressing PfHsp40, growth rescue; growth rescue, % at 12.5 µM; 340,000 tested, 0.68% active; AID 504582, 2011; in the data active = growth rescue above about 28%, passing the limit was not always enough; inconclusive = no clear call, values can overlap the other calls;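 note: yeast W303a lacking pdr1 and pdr3 grown in galactose medium; growth measured after three days at 30 °C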
PrP UTR inh: inhibition of PrP 5' UTR reporter expression; inhibition, % (test concentration not listed); 340,000 tested, 0.35% active; cell-based PrP 5' UTR mRNA reporter, plate reader; in the data active = inhibition above about 52%; note: 0 = median of the neutral control wells
PrP 5UTR single: prion 5' UTR mRNA inhibition, cherry-pick retest | shares compounds with PrP UTR inh | cell-based prion protein 5' UTR reporter, plate reader | inhibition, % at 2.5 µM | 1,100 tested, 48% active | AID 504592, 2011; in the data active = inhibition above about 54%; inconclusive = no clear call, values can overlap the other calls
Numbers without * were called inactive; ? = inconclusive; . = no result given.

SMILES	Y pestis TopoI	FadD28 FP inh	Mtb BioA inh	PfHsp40 yeast	PrP UTR inh	PrP 5UTR single
Cc1ccc(C(=O)Nc2ncc([N+](=O)[O-])s2)cc1	-6.0	2.5	0.4	6.2	71.0*	72.6*
CS(=O)(=O)N(CC(=O)NCCSc1ccccn1)c1ccc(F)cc1	-2.3	-0.8	.	-0.4	51.8*	4.0
CCOc1ccc(C=NNc2ccc(S(=O)(=O)Nc3ccccc3C(=O)O)cc2[N+](=O)[O-])cc1OC	5.4	?	.	-0.7	-13.7	.
CCOC(=O)N1CCN(C(=O)C(CC)n2nc(C)c3sc4ccccc4c3c2=O)CC1 (configuration not stated)	8.4	0.6	-1.6	-1.5	81.3*	-9.2
Cc1nc(SCC(=O)Nc2nccs2)c(C#N)c(C)c1C	-4.1	-2.2	0.1	-0.8	71.2*	69.2*
COc1ccc(/C=N/NC(=O)c2[nH]c3ccc(Br)cc3c2-c2ccccc2)cc1	13.8	-0.7	.	0.1	68.1*	80.9*
O=C(COc1cccc(C(F)(F)F)c1)NNC(=O)c1ccc(=O)[nH]c1	1.1	-3.0	-3.0	0.1	65.5*	5.6
CC(C)(C)C(=O)Nc1cc2nn(-c3ccccc3)nc2cc1Cl	-3.6	-0.7	-3.9	0.6	86.4*	72.7*
CCCNC(=O)N1C[C@H]2[C@@H](c3ccccc31)[C@@H](CO)N2CC1CCCC1	.	.	1.8	.	.	.
Cn1c(=N)n(CC(=O)c2ccc(Cl)c(Cl)c2)c2ccccc21	2.1	-4.5	0.8	0.5	60.8*	12.3
CCCC[C@@H](C)C[C@@H](C)C(=O)N(C)[C@@H](CC(C)C)C(=O)N[C@H](C(=O)N(C)[C@H](C(=O)N1C[C@@H](O)C[C@H]1C(=O)N1C(=O)C=C[C@@H]1C)C(C)C)C(C)OC(C)=O (some centres not stated)	1.5	-1.9	4.1	0.0	85.3*	95.9*
Cc1onc(-c2ccccc2)c1C(=O)Nc1ncc([N+](=O)[O-])s1	-1.5	1.9	1.1	0.9	-12.9	.
CCC(=O)Nc1ccc2c(c1)C(=O)N(C)C[C@@H](OC)[C@@H](C)CN(C(=O)c1ccncc1)[C@@H](C)CO2	.	.	-2.2	.	.	.
O=P(c1ccccc1)(c1ccccc1)c1nc(-c2ccc(Cl)cc2)oc1N1CCOCC1	33.1	-1.6	0.4	3.5	-30.5	.
COc1cccc2c1C(=O)c1c(O)c3c(c(O)c1C2=O)C[C@@](O)(C(=O)CO)C[C@@H]3O[C@H]1C[C@H](N)[C@@H](O)[C@H](C)O1	-10.7	64.4*	-11.3	11.3	74.7*	87.4*
C[C@H](CO)N1C[C@H](C)[C@@H](CN(C)S(C)(=O)=O)Oc2ccc(NS(=O)(=O)c3cn(C)cn3)cc2CC1=O	.	.	0.2	.	.	.
O=C(NCN1CCN(c2ccccc2F)CC1)c1ccccc1	-4.2	-4.1	-1.8	-1.1	-4.4	.
CCOC(=O)C1=CN(Cc2cccc(-c3cccnc3)c2)S(=O)(=O)N(CC)C1C (configuration not stated)	39.0	-4.2	1.5	0.3	-12.8	.
Cc1cc(C(=O)CN2C(=O)c3ccccc3S2(=O)=O)c(C)n1CC1CCCO1 (configuration not stated)	-1.1	-3.7	-1.2	-0.1	87.7*	86.2*
CCN(CC)CCNC(=S)NC(=O)c1cn(-c2ccccc2)nc1-c1ccc(OC)cc1	-6.6	0.8	.	0.0	67.2*	6.0
COc1ccc(-c2cc3nc(C)n(N)c(=O)c3s2)cc1	-2.8	-2.5	-0.2	-6.7	90.6*	92.5*
O=C(Nc1ccc2c(c1)[C@H]1C[C@H](CC(=O)N3CCCCC3)O[C@H](CO)[C@H]1O2)c1cccnc1	.	.	35.7	.	.	.
Cc1ccc(SC(C)c2nc(-c3ccccc3)no2)cc1 (configuration not stated)	20.5	-0.2	.	-0.1	74.6*	-13.4
C[C@@H]1CN([C@H](C)CO)C(=O)c2cc(NC(=O)c3ccccc3)ccc2O[C@@H](C)CCCCO[C@H]1CN(C)C(=O)Nc1ccccc1	.	.	-0.9	.	.	.
N#Cc1cccc(-c2ccc([C@@H]3[C@@H](CO)N4CCCCN(Cc5ccccc5F)C[C@@H]34)cc2)c1	.	.	3.6	.	.	.
SMILES	Y pestis TopoI	FadD28 FP inh	Mtb BioA inh	PfHsp40 yeast	PrP UTR inh	PrP 5UTR single
CCCC(=O)Nc1ccc2c(c1)OC[C@@H](C)N(Cc1ccc(-c3ccccn3)cc1)C[C@@H](C)[C@@H](OC)CN(C)C2=O	.	.	-2.7	.	.	.
CN1C(CCl)Nc2cc(Cl)c(S(N)(=O)=O)cc2S1(=O)=O (configuration not stated)	1.6	-0.3	4.3	-0.9	76.7*	-14.9
Cc1nc(N)nc(N)c1-c1ccc(Cl)c(Cl)c1	-1.7	-0.2	.	1.2	57.7*	9.2
c1cc2c(cc1C1=NNC(=NC3CC3)SC1)OCCO2	4.4	-2.2	.	-2.4	90.8*	91.2*
CCOc1cc(/C=N/NC(=O)c2c(-c3ccccc3)noc2C)ccc1O	-3.1	-0.4	6.3	-0.2	-19.2	.
CCCc1ccc(-c2ccc(F)c(N)c2)nc1	5.8	-0.3	0.2	0.8	59.1*	?
CN(c1ccccc1)C1CCCCC1NS(=O)(=O)c1ccc(Cl)cc1 (configuration not stated)	24.4	-0.9	.	0.5	-51.1	.
COc1ccc(S(=O)(=O)N(C)C[C@H]2OCCCC[C@H](C)Oc3ccc(NS(=O)(=O)c4ccc(C)cc4)cc3C(=O)N([C@H](C)CO)C[C@H]2C)cc1	.	.	-1.3	.	.	.
O=C(CSCc1nc2ccccc2[nH]1)Nc1ccccc1	-4.5	-0.2	0.1	0.0	78.3*	-4.6
Cc1ccc2oc(/N=C(\N)NC(=O)C(C)(C)C)nc2c1	-2.5	-1.7	-1.0	0.0	90.5*	84.9*
Cc1cccc(S(=O)(=O)N2CC[C@H]3[C@@H](CO)N(C)c4ccc(Br)cc4[C@H]32)c1	.	.	1.6	.	.	.
CC(C)c1ccc(O)c(NC(=O)c2cccnc2)c1	2.1	-2.7	4.5	0.5	-23.1	.
Cc1noc(C)c1S(=O)(=O)N(C)C[C@@H]1OCCCC[C@@H](C)Oc2ccc(NS(=O)(=O)c3ccc(Cl)cc3)cc2C(=O)N([C@H](C)CO)C[C@H]1C	.	.	1.1	.	.	.
C[C@@H]1CN([C@H](C)CO)C(=O)Cc2cc(NS(=O)(=O)c3ccc(Cl)cc3)ccc2O[C@@H]1CN(C)C(=O)Nc1ccccc1	.	.	-1.1	.	.	.
Cc1cccc(CSC(=N)N)c1	-0.6	-1.1	.	0.6	52.5*	3.2
CCCn1c(C)cc(C(=O)CN2C(=O)c3ccccc3S2(=O)=O)c1C	13.3	-4.4	0.0	.	.	.
CC1CCN(C(=O)c2ccc(NC3=C(Cl)C(=O)N(Cc4ccccc4)C3=O)cc2)CC1	-7.3	-0.7	-3.0	0.1	-9.0	.
COCC(=O)N(C)C[C@H]1Oc2ncc(-c3ccc(C)cc3)cc2C(=O)N([C@@H](C)CO)C[C@H]1C	.	.	0.8	.	.	.
C[C@@H]1CN([C@H](C)CO)C(=O)c2ccccc2-c2ccccc2CO[C@H]1CN(C)C(=O)c1ccncc1	.	.	-0.4	.	.	.
Cc1nccn1CCCNCc1c(C(=O)N2CCCCCCC2)nc2ccc(Cl)cn12	-2.1	-3.5	.	0.2	84.0*	-13.1
CN(C)CC(=O)N[C@@H]1C=C[C@H](CC(=O)NCc2ccc(Cl)cc2)O[C@@H]1CO	.	.	4.5	.	.	.

Assay outcomes from PubChem.
